# In all, about 330,000 compounds went through this assay and about 1,900 (0.58%) were called active. Shown is part of a subset that was picked to be rich in actives. Values without a mark were called inactive.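 The calls were made as follows: active = inhibition of aptamer binding above 40%, roughly 3 SD of noise, on plates passing a quality check; inactive = the rest.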
# Target: Beta-adrenergic receptor kinase 1 (Homo sapiens) (UniProt P25098)
# Assay: compounds blocking aptamer binding on GRK2 – biochemical, human GRK2, bead flow cytometry, HTS, primary screen (AID 488847);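 also: median bead fluorescence of bound FAM aptamer so fluorescent compounds give negative values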
# Conditions: FAM-aptamer displacement from GRK2, at 10 µM, stronger effect = higher value
# Chain of Beta-adrenergic receptor kinase 1 (Homo sapiens) (P25098 whole entry, looked up): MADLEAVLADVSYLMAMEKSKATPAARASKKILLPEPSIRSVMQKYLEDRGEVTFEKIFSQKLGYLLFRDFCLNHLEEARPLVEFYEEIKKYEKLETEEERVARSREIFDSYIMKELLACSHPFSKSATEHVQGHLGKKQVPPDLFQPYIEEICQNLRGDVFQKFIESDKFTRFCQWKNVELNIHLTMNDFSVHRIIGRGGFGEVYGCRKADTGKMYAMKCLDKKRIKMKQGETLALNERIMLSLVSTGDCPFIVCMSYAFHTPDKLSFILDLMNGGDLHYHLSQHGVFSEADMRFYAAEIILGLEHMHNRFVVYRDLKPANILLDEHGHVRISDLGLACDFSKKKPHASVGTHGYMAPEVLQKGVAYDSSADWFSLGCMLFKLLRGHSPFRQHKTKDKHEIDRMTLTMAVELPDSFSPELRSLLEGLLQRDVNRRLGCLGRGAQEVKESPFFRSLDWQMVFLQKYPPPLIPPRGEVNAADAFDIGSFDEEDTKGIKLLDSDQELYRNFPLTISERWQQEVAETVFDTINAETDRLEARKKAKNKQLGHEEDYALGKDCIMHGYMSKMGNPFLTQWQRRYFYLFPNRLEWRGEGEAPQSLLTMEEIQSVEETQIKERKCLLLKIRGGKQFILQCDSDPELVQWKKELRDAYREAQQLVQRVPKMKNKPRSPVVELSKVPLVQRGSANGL
row,SMILES,inhibition of aptamer binding
1,Cc1ccc(-c2cc(=O)[nH]c(NCc3ccccc3)n2)cc1,2%
2,COCCn1c(N)c(N(Cc2ccccc2)C(=O)C2CCCCC2)c(=O)[nH]c1=O,0%
3,c1ccc(CC2CCN(c3nc4ccccc4n4cnnc34)CC2)cc1,0%
4,O=C(CCNC(=O)c1ccccc1)NN=Cc1ccc(Br)o1,58% (active)
5,O=[N+]([O-])c1ccccc1S(=O)(=O)Nc1cccc2cccnc12,46% (active)
6,CCC1Oc2ccccc2N(CC(=O)NCCCN2CCN(CC)CC2)C1=O (stereo not given),0%
7,O=C(NCC12CC3CC(C1)CC(CNC(=O)N1CCCC1)(C3)C2)N1CCCC1,54% (active)
8,COC(=O)c1c(C)[nH]c(C)c1-c1ccc([N+](=O)[O-])cc1,0%
9,CN(C(=O)CC(NC(=O)c1ccccc1)(c1ccccc1)c1ccccc1)c1ccccc1,1%
10,COCCN(C(=O)c1ccccc1F)c1c(N)n(Cc2ccccc2)c(=O)[nH]c1=O,2%
11,Cc1nc(S(=O)(=O)c2ccc(Br)cc2)nc2c1CCC2,5%
12,CC1CCCCC1NC(=O)CN1CCC(O)(c2ccc3c(c2)OCO3)CC1 (stereo not given),1%
13,CCOc1ccc(C(=O)NCCCN2CCCC2=O)cc1,2%
14,COc1cc(/C=N/NC(=O)c2cc(C)n(-c3ccc(F)cc3)c2C)cc(OC)c1O,0%
15,Cc1ccccc1C(=O)N1CCC(C(=O)Nc2ccc(S(=O)(=O)N(C)C(C)C)cc2)CC1,0%
16,COc1ccc(C2C(C#N)=C(N)Oc3cc(N)ccc32)cc1OC (stereo not given),0%
17,Cn1c(=O)[nH]c(=O)c2c1nc(N1CCN(CCO)CC1)n2CCSc1nc2ccccc2s1,0%
18,Cc1ccc(S(=O)(=O)CCC(=O)OCC(=O)NCCc2ccc(S(N)(=O)=O)cc2)cc1,0%
19,O=C(CSCc1ccc([N+](=O)[O-])cc1)NCCSCc1ccccc1,0%
20,c1ccc(Cc2cc[n+](Cc3ccccc3)cc2)cc1,0%
21,N/C(=N\OC(=O)CCC1CCCCC1)c1ccccn1,0%
22,COCc1ccc(CN2CCC(Oc3ccc(C(=O)NCc4ccccn4)cc3)CC2)o1,0%
23,CC1=NCCN1S(=O)(=O)c1ccc(Br)c(C)c1,8%
24,C=CCOc1ccc(/C=C2\SC(=S)N(CCC(=O)O)C2=O)cc1,0%

row,SMILES,inhibition of aptamer binding
1,CC(CC(=O)Nc1ccccc1)n1ccnc1 (stereo not given),1%
2,COc1cc(C(=O)N(Cc2ccc(N(C)C)cc2)C2CCS(=O)(=O)C2)cc(OC)c1OC (stereo not given),0%
3,O=S(=O)(c1ccc(OCC(O)CN2CCN(c3ccccc3Cl)CC2)cc1)N1CCOCC1 (stereo not given),0%
4,CN(CC(=O)Nc1ccc(Cl)c(C(F)(F)F)c1)C(=O)CCC(=O)c1ccccc1,1%
5,CCOc1ccc(-n2c(SCC(=O)Nc3ccc(OC)cc3)nc3sc4c(c3c2=O)CCN(C)C4)cc1,0%
6,Cc1cccc2nc(CNc3ccc(F)cc3)cn12,2%
7,Cc1cccc(N2C(=O)c3ccc(C(=O)Nc4cccc(C(=O)O)c4)cc3C2=O)c1,0%
8,C/C(=N\OCC(=O)O)c1ccc(Cl)cc1,58% (active)
9,Cc1ccn2cc(C(=O)NC3CCN(Cc4ccccc4)CC3)nc2c1,0%
10,CC(Sc1nncn1C)C(=O)Nc1cc(C(F)(F)F)ccc1N1CCOCC1 (stereo not given),0%
11,Cc1ccc(S(=O)(=O)C2(S(=O)(=O)c3ccc(C)cc3)CCCC2)cc1,0%
12,CCOC(=O)C1=C(N)N(c2ccc(C)cc2)C2=C(C(=O)CCC2)C1c1cccs1 (stereo not given),45% (active)
13,C=CC1=C(C(=O)O)N2C(=O)[C@@H](NC(=O)/C(=N\OCC(=O)O)c3csc(N)n3)[C@H]2SC1,66% (active)
14,O=C(CNC(=O)c1n[nH]c2ccccc12)Nc1cc(Cl)ccc1Cl,0%
15,Cc1ccc(CN2C(=O)N/C(=C/c3cc(C)n(-c4ccccn4)c3C)C2=O)cc1,1%
16,COc1cc(C(=O)Nn2c(CC(C)C)nc3ccccc3c2=O)cc(OC)c1OC,0%
17,O=C(Cc1ccc(Br)cc1)NCCc1ccccc1,1%
18,CC1CCC(NC(=O)c2ccc(N3CCCC3=O)cc2)CC1 (stereo not given),0%
19,Cc1ccc(CNC(=O)c2cc(-c3ccccc3C)n(CC3CC(c4cccc([N+](=O)[O-])c4)=NO3)n2)cc1 (stereo not given),0%
20,COc1ccccc1C(=O)N(Cc1ccc(C)o1)C1CCS(=O)(=O)C1 (stereo not given),43% (active)
21,COC(=O)c1ccc(C)c(NC(=O)C2CC(=O)N(C3CCCC(C)C3C)C2)c1 (stereo not given),63% (active)
22,O=C(CSc1nc2ccccc2c(=O)n1-c1ccc(F)cc1)NC1CC1,0%
23,COc1cccc(C2SCC(=O)N2c2cccc(C)c2)c1OC (stereo not given),2%
24,Cc1nnc(SCC(=O)N2c3ccccc3C(C)(c3ccc(Cl)cc3)CC2(C)C)s1 (stereo not given),72% (active)

row,SMILES,inhibition of aptamer binding
1,Cc1ccc(OCC(=O)Oc2ccccc2[N+](=O)[O-])cc1,1%
2,O=C(Nc1ccc(N2CCOCC2)cc1)c1cccc(S(=O)(=O)N2CCOCC2)c1,2%
3,CCCCn1c(N)c(N(CCC(C)C)C(=O)c2ccc([N+](=O)[O-])o2)c(=O)[nH]c1=O,55% (active)
4,COc1ccc(-c2ocnc2C(=O)Nc2ccc3c(c2)CCC3)cc1,8%
5,CC(C)c1ccc(/C=C2\NC(=O)NC2=O)cc1,0%
6,CCCC/S(C)=N/S(=O)(=O)c1ccc(C)cc1 (stereo not given),1%
7,CCC(=C/c1sc2ccc3ccccc3c2[n+]1C)/C=C1\Sc2ccc3ccccc3c2N1C,100% (active)
8,C=CCNC(=O)CC12CC3CC(C1)CC(CC(=O)NCC=C)(C3)C2,1%
9,O=[N+]([O-])c1cc(Cl)cc(/C=N/NC(=S)Nc2cc(S(=O)(=O)N3CCOCC3)ccc2Cl)c1O,98% (active)
10,Cc1ccc(S(=O)(=O)N2CCCC(C(=O)N3CCN(C)CC3)C2)cc1 (stereo not given),4%
11,CC(Sc1nnc(-c2ccccc2F)n1C1CC1)C(N)=O (stereo not given),0%
12,S=C(NNC(=S)NC1CC2CCC1C2)NC1CC2C=CC1C2 (stereo not given),0%
13,O=C1c2ccccc2C2=Nc3ccccc3SC(c3ccccc3F)C12 (stereo not given),0%
14,O=C(OCc1ccccc1F)c1ccc2c(c1)OCCO2,0%
15,CCOC(=O)c1ccc(N/C(=N/S(=O)(=O)c2ccccc2)c2ccccc2)cc1,0%
16,Cc1nn(Cc2ccc(F)cc2)c(C)c1NC(=O)c1noc2c1CCc1ccccc1-2,73% (active)
17,Cc1ccc(-n2ncc3c2CC(C)(C)CC3NC(=O)Cc2c(C)noc2C)cc1 (stereo not given),3%
18,CCCNc1c(N)c(=O)c1=O,6%
19,CCCCn1nc(C(=O)OCC(=O)Nc2sccc2C(N)=O)c2ccccc2c1=O,84% (active)
20,CCOC(=O)c1cc(-c2nnc(-c3cc(OC)c(OC)c(OC)c3)o2)c(C)nc1C,1%
21,COc1ccc(CN2CCN(Cc3cn(C)nc3-c3ccccc3)CC2CCO)c(C)c1C (stereo not given),0%
22,Cc1ccc(C(CNC(=O)Nc2ccccc2)N2CCN(C)CC2)cc1 (stereo not given),0%
23,C=C(C)C(=O)Nc1cccc(C2=NOC3(C2)C[C@H](C(N)=O)N(C(=O)C(c2ccccc2)c2ccccc2)C3)c1 (stereo not given in full),91% (active)
24,CC(=O)Nc1cccc(C(=O)OCC(=O)c2ccc3c(c2)OCO3)c1,0%

row,SMILES,inhibition of aptamer binding
1,O=c1ccc2c(-c3ccccc3S(=O)(=O)O)c3ccc(O)c(O)c3oc-2c1O,75% (active)
2,COc1ccc(S(=O)(=O)N2CCOCC2)cc1C(=O)NC1CCCCC1,3%
3,O=C(Nc1nnc(-c2ccco2)o1)c1ccc(S(=O)(=O)N2CCOCC2)cc1,0%
4,Cc1ccc2[nH]c(=O)c(-c3nc4c(C)cccn4c3NCc3ccco3)cc2c1,0%
5,COc1ccc(Nc2ncnc3sc(C)cc23)cc1,0%
6,O=C(NCc1cccc(Cl)c1)C1CCC(=O)N(C2CC2)C1 (stereo not given),30%
7,CCC(=O)Nc1ccccc1C(=O)N1CCN(Cc2ccccc2)CC1,2%
8,O=C(NNc1ncnc2c1cnn2-c1ccccc1)c1ccco1,97% (active)
9,O=C(c1ccc(Cl)cc1)c1ccc(OCC(O)CN2CCCCC2)cc1 (stereo not given),43% (active)
10,O=C(N1CCCC1)C12CC3CC(C1)CC(C(=O)N1CCCC1)(C3)C2,3%
11,C1=C(CCNc2ncnc3c2cnn3-c2ccccc2)CCCC1,0%
12,O=c1[nH]c(CCl)nc2cc(-c3ccc(Cl)cc3)sc12,0%
13,O=C(c1noc2c1CCCC2)N1CCc2ccccc2C1,0%
14,COc1ccc(CN2C3CCCC2CC(NC(=O)c2cccc(F)c2)C3)cc1 (stereo not given),0%
15,COc1ccccc1NC(=O)COc1ccc(C(=O)OCC(=O)N(C(C)C)C(C)C)cc1OC,0%
16,Cn1c(=O)[nH]c(=O)c2c1nc(N1CCN(C(c3ccccc3)c3ccccc3)CC1)n2CCO,43% (active)
17,Cc1cc(C)c2nc(N3CCC(C(=O)NCCN4CCOCC4)CC3)sc2c1,1%
18,COc1cccc(OC)c1C(=O)Nc1ccc(Cc2ccncc2)cc1,55% (active)
19,CN(C(=O)c1cccc([N+](=O)[O-])c1)c1ccccc1C(=O)NCc1ccccc1,1%
20,COc1ccc(C2=NN(C(=O)CSc3nc(=O)n4ccc(C)cc4n3)C(c3ccc(C)cc3)C2)cc1 (stereo not given),2%
21,O=C(COC(=O)c1ccccc1)Nc1cccc(S(=O)(=O)N2CCOCC2)c1,1%
22,S=C(Nc1cccnc1)Nc1ccccn1,1%
23,Cc1ncc(CC(=O)n2cc(C(=O)c3cc(Cl)ccc3O)cn2)s1,6%

# Reference: PubChem BioAssay AID488847 (NMMLSC, 2010)
